# Literature values in PubChem BioAssay AID977611.
# The campaign covered roughly 3,900 compounds. About 3,900 (100%) were called active. No cut-off is given here; in the data, nearly all actives have Kd up to about 4200 µM. The set was probably picked from earlier hits. The list shows a part of the results. Where a SMILES comes first, the peptide text is derived from it. Non-standard residues stand in square brackets, D forms with d. Square brackets hold non-standard residues; d marks the D form. Residues, ends and D or L forms follow the SMILES beside them. Peptide text beside a SMILES is read from it. [ ]: non-standard residue; d: D form. Orn(CH(NH2)2) = NC(N)NCCC[C@H](N)C(=O)O
# Assay: PubChem AID 977611
# Conditions: PDB protein-ligand complexes, literature Kd
compound,measurement,setting,value
CCCCCCCC(=O)OC[C@H](CO[P+](O)(O)OCC[N+](C)(C)C)OC(=O)CCCCCCC,Kd,"protein: Matrix protein p17, PDB entry 2lya",65 µM (active)
CCCCCCCC(=O)OC[C@H](CO[P+](O)(O)OC[C@H](N)C(=O)O)OC(=O)CCCCCCC,Kd,"protein: Matrix protein p17, PDB entry 2lyb",35 µM (active)
CC(C)C[C@H](CNC(=O)Cc1c[nH]c2ccccc12)Cc1ccc2c(c1C(=O)O)OCO2,Kd,"protein: HIV integrase, PDB entry 4cjq",256 µM (active)
CC(C)C[C@H](CNC(=O)CCCN)Cc1ccc2c(c1C(=O)O)OCO2,Kd,"protein: HIV integrase, PDB entry 4ck3",268 µM (active)
CC(C)C[C@H](CNC(=O)c1ccncc1)Cc1ccc2c(c1C(=O)O)OCO2,Kd,"protein: HIV INTEGRASE, PDB entry 4cj4",432 µM (active)
CC(C)C[C@H](CNC(=O)c1cccnc1)Cc1ccc2c(c1C(=O)O)OCO2,Kd,"protein: HIV integrase, PDB entry 4cjp",481 µM (active)
NCCCC[C@H](NC(=O)[C@H](Cc1c[nH]c2ccccc12)NC(=O)c1ccc(O[C@@H]2O[C@H](CO)[C@H](O)[C@H](O)[C@H]2O)cc1)C(=O)N[C@@H](Cc1ccc(O)cc1)C(N)=O,Kd,"protein: PA-I galactophilic lectin, PDB entry 4lkf",4.3 µM (active)
NC(=O)CNC(=O)[C@H](Cc1c[nH]c2ccccc12)NC(=O)c1ccc(O[C@@H]2O[C@H](CO)[C@H](O)[C@H](O)[C@H]2O)cc1,Kd,"protein: PA-I galactophilic lectin, PDB entry 4lke",4.3 µM (active)
NC(=O)CC[C@H](NC(=O)c1ccc(O[C@@H]2O[C@H](CO)[C@H](O)[C@H](O)[C@H]2O)cc1)C(=O)N[C@@H](CCCNC(N)N)C(=O)N[C@@H](CO)C(N)=O,Kd,"protein: PA-I galactophilic lectin, PDB entry 4lkd",4.5 µM (active)
CC(C)C[C@H](NC(=O)[C@H](Cc1ccc(O)cc1)NC(=O)[C@@H]1CCCN1C(=O)[C@@H]1CCCN1)C(=O)N1CCC[C@H]1C(=O)N[C@@H](CCCNC(N)N)C(=O)N1CCC[C@H]1C(=O)N[C@@H](CCCNC(N)N)C(=O)O (H-PPYLP[Orn(CH(NH2)2)]P[Orn(CH(NH2)2)]-OH),Kd,"protein: Chaperone protein DnaK, PDB entry 4ezo",0.3 µM (active)
CC[C@H](C)[C@H](NC(=O)[C@H](CO)NC(=O)[C@H](CCCCN)NC(=O)[C@@H](NC(=O)[C@H](Cc1cnc[nH]1)NC(=O)[C@H](CCC(=O)O)NC(=O)[C@@H]1CCCN1C(=O)[C@H](CCCNC(N)N)NC(=O)[C@@H]1CCCN1C(=O)[C@H](C)NC(=O)[C@@H](NC(=O)[C@@H](NC(=O)[C@@H]1CCCN1C(=O)[C@@H]1CCCN1)C(C)C)[C@@H](C)CC)[C@@H](C)O)C(=O)N[C@@H](Cc1ccc(O)cc1)C(=O)N[C@H](C(=O)N[C@@H](CCCNC(N)N)C(=O)N[C@@H](CO)C(=O)O)[C@@H](C)O (H-PPVIAP[Orn(CH(NH2)2)]PEHTKSIYT[Orn(CH(NH2)2)]S-OH),Kd,"protein: the SH3 Domain of ?PIX, PDB entry 2df6",1.05 µM (active)
CC[C@H](C)[C@H](NC(=O)[C@@H](NC(=O)[C@@H]1CCCN1C(=O)[C@H](CCCNC(N)N)NC(=O)[C@H](CCCNC(N)N)NC(=O)[C@@H]1CCCN1)C(C)C)C(=O)N[C@@H](CCSC)C(=O)N[C@@H](CCCNC(N)N)C(N)=O (H-P[Orn(CH(NH2)2)][Orn(CH(NH2)2)]PVIM[Orn(CH(NH2)2)]-NH2),Kd,"protein: Chaperone protein DnaK, PDB entry 4ezt",7.4 µM (active)
CC[C@H](C)[C@H](NC(=O)[C@@H]1CCCN1C(=O)[C@H](CCCNC(N)N)NC(=O)[C@@H]1CCCN1C(=O)[C@@H]1CCCN1)C(=O)N[C@@H](Cc1ccc(O)cc1)C(=O)N[C@@H](CC(N)=O)C(=O)O (H-PP[Orn(CH(NH2)2)]PIYN-OH),Kd,"protein: Chaperone protein DnaK, PDB entry 4ezq",6.3 µM (active)
CC[C@H](C)[C@H](NC(=O)[C@@H]1CCCN1C(=O)[C@H](CCC(=O)O)NC(=O)[C@H](Cc1ccc(O)cc1)NC(=O)[C@H](CC(=O)O)NC(=O)[C@@H]1CCCN1C(=O)[C@H](CC(N)=O)NC(=O)[C@@H]1CCCN1C(=O)[C@@H](NC(=O)[C@@H]1CCCN1C(=O)[C@@H]1CCCN1)C(C)C)C(=O)N[C@H](C=O)CCCNC(N)N (H-PPVPNPDYEPI[Orn(CH(NH2)2)]-aldehyde),Kd,"protein: Epidermal growth factor receptor kinase substrate 8-like protein 1 SH3 domain, PDB entry 2rol",24 µM (active)
H-ARYGVSNTSINRK-OH,Kd,"protein: Protein HTP-1 P84L, PDB entry 4tzq",0.3 µM (active)
same,Kd,"protein: Protein HTP-2, PDB entry 4tzm",0.2 µM (active)
H-ATGSARSEGY-OH,Kd,"protein: WD repeat-containing protein 5, WDR5, PDB entry 4ewr",0.541 µM (active)
O=C(CCS)N1CCC(O)(c2ccc(Cl)c(C(F)(F)F)c2)CC1,Kd,"protein: CREB-binding protein, PDB entry 4i9o",1.9 µM (active)
CSCC[C@H](N)C(=O)N1CCC[C@H]1C(=O)N1CCC[C@H]1C(=O)N[C@H](C(=O)N[C@@H](CC(C)C)C(=O)N1CCC[C@H]1C(=O)N[C@@H](Cc1cnc[nH]1)C(=O)N[C@@H](CCCNC(N)N)C(=O)N[C@@H](CC(=O)O)C(=O)N[C@@H](Cc1c[nH]c2ccccc12)C(=O)O)[C@@H](C)O (H-MPPTLPH[Orn(CH(NH2)2)]DW-OH),Kd,"protein: Peroxisomal membrane protein PAS20 (SH3 domain), PDB entry 1n5z",44 µM (active)
H-SWVYSPLHYSA-OH,Kd,"protein: Talin FERM F3 domain, PDB entry 1y19",0.17 µM (active)
CC(C)C[C@H](NC(=O)[C@H](Cc1cnc[nH]1)NC(=O)[C@H](CCC(=O)O)NC(=O)[C@H](Cc1c[nH]c2ccccc12)NC(=O)[C@@H](NC(=O)[C@H](Cc1ccc(O)cc1)NC(=O)[C@@H](NC(=O)[C@H](C)NC(=O)[C@@H](N)CC(=O)O)[C@@H](C)O)[C@@H](C)O)C(=O)N[C@@H](C)C(=O)N[C@@H](Cc1c[nH]c2ccccc12)C(=O)N1CCC[C@H]1C(=O)O,Kd,"protein: The human ?-aminobutyric acid type A (GABAA), PDB entry 3d32",0.354 µM (active)
CC(C)C[C@H](NC(=O)CNC(=O)[C@H](CCCNC(N)N)NC(=O)[C@@H](N)CO)C(=O)N[C@@H](CCC(=O)O)C(=O)N[C@H](C(=O)N[C@@H](CO)C(=O)N[C@@H](Cc1cnc[nH]1)C(=O)N[C@@H](CCCNC(N)N)C(=O)N[C@@H](CC(C)C)C(=O)N[C@@H](C)C(=O)N1CCC[C@H]1C(=O)N[C@@H](Cc1c[nH]c2ccccc12)C(=O)O)C(C)C (H-S[Orn(CH(NH2)2)]GLEVSH[Orn(CH(NH2)2)]LAPW-OH),Kd,"protein: Telomeric repeat-binding factor 2, PDB entry 4m7c",0.75 µM (active)
